“And” between values parts separate entries of the source, which are not always exact repeats. Identical values can stand only once. The whole screen tested about 5,500 compounds, of which about 2,000 (36%) were called active. Not shown: some 18% with an inconclusive outcome. Rule as the data show it: active = normalized growth mostly below about 0.91 (no sharp cut-off); inconclusive = no clear call, values can overlap the other calls; inactive = mostly above about 0.92. The list shows a part of the results.
Test: chemical genetic growth profiling, strain panel (AID 1159580);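 also: tested at 20 µM; growth read once vehicle control cultures reached saturation at 30 °C; 1 = growth at the plate median or of vehicle wells; lower values mean less growth of the strain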
Settings: S. cerevisiae deletion strains, growth OD

Measured: normalized growth

O=C(O)c1ccccc1O
inactive: locus YAL013W, strain DEP1, active compounds read low 1.01 | locus YAL021C, strain ccr4, active compounds read low 0.985 | locus YAL026C, strain drs2, active compounds read low 0.984 | locus YAL030W, strain snc1, active compounds read low 0.992 | locus YBL061C, strain skt5, active compounds read low 0.979 | locus YBR009C, strain hhf1, active compounds read low 0.996 | locus YBR021W, strain FUR4, active compounds read low 0.994 | locus YBR023C, strain chs3, active compounds read low 0.995 | locus YBR171W, strain sec66, active compounds read low 0.996 | locus YBR229C, strain ROT2, active compounds read low 1 | locus YBR231C, strain swc5, active compounds read low 0.975 | locus YBR279W, strain paf1, active compounds read low 0.979 | locus YCL011C, strain gbp2, active compounds read low 0.983 | locus YCL016C, strain dcc1, active compounds read low 1.01 | locus YCL029C, strain bik1, active compounds read low 1.01 | locus YCL069W, strain vba3, active compounds read low 0.994 | locus YCR088W, strain abp1, active compounds read low 0.981 | locus YDL005C, strain med2, active compounds read low 0.973 | locus YDL035C, strain GPR1, active compounds read low 1.01 | locus YDL040C, strain nat1, active compounds read low 0.969 | locus YDL074C, strain BRE1, active compounds read low 1.03 | locus YDL101C, strain DUN1, active compounds read low 1.01 | locus YDL134C, strain PPH21, active compounds read low 1.01 | locus YDL185W, strain tfp1, active compounds read low 0.992 | locus YDL192W, strain arf1, active compounds read low 1.01 | locus YDR001C, strain nth1, active compounds read low 0.955 | locus YDR069C, strain doa4, active compounds read low 0.975 | locus YDR101C, strain arx1, active compounds read low 1.01 | locus YDR137W, strain rgp1, active compounds read low 0.997 | locus YDR159W, strain sac3, active compounds read low 0.976 | locus YDR162C, strain NBP2, active compounds read low 1.01 | locus YDR195W, strain ref2 0.904 | locus YDR297W, strain sur2, active compounds read low 0.984 | locus YDR318W, strain mcm21, active compounds read low 1.03 | locus YDR334W, strain swr1, active compounds read low 0.916 | locus YDR335W, strain msn5, active compounds read low 0.959 | locus YDR388W, active compounds read low 1.01 | locus YDR392W, strain spt3, active compounds read low 1.02 | locus YDR502C, strain sam2, active compounds read low 1.01 | locus YEL003W, strain gim4, active compounds read low 0.973 | locus YEL037C, strain rad23, active compounds read low 0.986 | locus YEL061C, strain CIN8 (second series), active compounds read low 0.959 | locus YEL061C, strain CIN8, active compounds read low 1 | locus YER015W, strain faa2, active compounds read low 0.968 | locus YER016W, strain bim1, active compounds read low 0.978 | locus YER110C, active compounds read low 1.01 | locus YER111C, strain swi4, active compounds read low 0.97 | locus YER155C, strain BEM2 (second series), active compounds read low 0.967 | locus YER155C, strain BEM2, active compounds read low 0.992 | locus YER167W, strain BCK2, active compounds read low 1 | locus YFR010W, strain ubp6, active compounds read low 0.978 | locus YGL078C, strain dbp3, active compounds read low 0.998 | locus YGL086W, strain mad1, active compounds read low 1 | locus YGL167C, strain pmr1, active compounds read low 0.968 | locus YGL173C, strain kem1, active compounds read low 0.995 | locus YGL227W, strain vid30, active compounds read low 0.971 | locus YGL240W, strain doc1, active compounds read low 0.983 | locus YGL248W, strain PDE1, active compounds read low 1 | locus YGL253W, strain hxk2, active compounds read low 0.973 | locus YGR078C, strain PAC10, active compounds read low 1 | locus YGR135W, strain pre9, active compounds read low 1.03 | locus YGR252W, strain gcn5, active compounds read low 1.01 | locus YHR013C, strain ard1, active compounds read low 1.01 | locus YHR027C, strain rpn1, active compounds read low 0.984 | locus YHR030C, strain SLT2, active compounds read low 1.01 | locus YHR079C, strain IRE1 (second series), active compounds read low 1.02 | locus YHR079C, strain IRE1, active compounds read low 1.06 | locus YHR094C, strain hxt1, active compounds read low 0.997 | locus YHR129C, strain ARP1, active compounds read low 0.998 | locus YHR142W, strain chs7, active compounds read low 0.997 | locus YHR200W, strain rpn10, active compounds read low 1.01 | locus YIL066C, strain RNR3, active compounds read low 1 | locus YIL073C, strain SPO22, active compounds read low 1.05 | locus YIL125W, strain kgd1, active compounds read low 0.994 | locus YIR030C, strain dcg1, active compounds read low 1 | locus YJL092W, strain hpr5, active compounds read low 0.996 | locus YJL095W, strain BCK1 (second series), active compounds read low 0.978 | locus YJL095W, strain BCK1, active compounds read low 1.01 and 0.995 | locus YJL115W, strain asf1, active compounds read low 0.951 | locus YJL129C, strain trk1, active compounds read low 0.956 | locus YJL134W, strain LCB3, active compounds read low 1 | locus YJL154C, strain vps35, active compounds read low 0.961 | locus YJL164C, strain tpk1, active compounds read low 0.993 | locus YJL166W, strain qcr8, active compounds read low 0.994 | locus YJL168C, strain set2, active compounds read low 1.01 | locus YJL187C, strain SWE1 (second series), active compounds read low 1 | locus YJR043C, strain POL32, active compounds read low 0.979
